# Data as given in article PMC5540273 (PLoS ONE, 2017).
# pKd: −log10 of the molar value.
# Tests used:
# [1] = system: STK33
# [2] = system: WEE1
# [3] = system: WNK4
# [4] = system: STK36
# [5] = system: TAOK1
# [6] = system: TAOK3
# [7] = system: TESK1
# [8] = system: TXK
# [9] = system: TGFBR1
# [10] = system: T1, TIE2
# T1 construct: gene TEK
# [11] = system: TNIK
# [12] = system: TNNI3K
# [13] = system: T2, TRKA
# T2 construct: gene NTRK1
# [14] = system: TTK
# [15] = system: TYK2(JH1domain-catalytic)
# [16] = system: TYK2(JH2domain-pseudokinase)
# [17] = system: T3, VEGFR2
# T3 construct: gene KDR
# [18] = system: VRK2
# 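Note: kd values determined as follow-up on hits from a single-replicate KINOMEscan panel screen.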
smiles,measurement,setting,value
Cl.Cl.Cl.N#Cc1ccc(CCNc2nccc(-c3cccc(CN4CCNCC4)c3)n2)cc1 [GSK2137462],pKd,[1],5.41
same,pKd,[2],< 5.00
same,pKd,[3],< 5.00
CS(=O)(=O)Cc1ccc(Nc2nccc(-c3c(-c4cccc(NC(=O)C5CCCCC5)c4)nn4ncccc34)n2)cc1 [GSK350559],pKd,[4],7.17
CNCc1ccc2nc(NC(=O)c3ccc(C(C)(C)C)cc3)cn2c1,pKd,[5],< 5.00
same,pKd,[6],< 5.00
COc1cccc(CNC(=O)NC2CCN(c3ccnc(Nc4ccc(F)cc4)n3)C2)c1 (centres unmarked) [GSK1379723],pKd,[7],5.01
same,pKd,[8],< 5.00
Cn1cncc1C(=O)NC1CCN(c2ccnc(Nc3ccc(F)cc3)n2)C1 (centres unmarked) [GSK1379717],pKd,[7],< 5.00
same,pKd,[8],< 5.00
COc1ccc2cc(-c3nc(-c4ccccc4C(C)C)[nH]c3-c3ccncc3)ccc2c1 [SB-660566],pKd,[9],6.11
same,pKd,[10],6.80
Cc1nccc(-c2c(-c3ccc(F)cc3)ncn2CCCN2CCOCC2)n1.Cl [SB-282975],pKd,[10],< 5.00
Nc1nccc(-c2c(-c3ccc(F)cc3)ncn2C2CCN(Cc3ccccc3)CC2)n1 [SB-219980],pKd,[11],5.39
NS(=O)(=O)c1cccc(N/C=C2\C(=O)Nc3ccc(S(=O)(=O)Cc4c(Cl)cccc4Cl)cc32)c1 [GSK398099],pKd,[11],6.48
O=C(Nc1n[nH]c2nc(-c3cccs3)c(Br)cc12)C1CC1 [SB-735297],pKd,[12],< 5.00
COC(=O)C(Cc1ccccc1)NC(=O)NC1CCN(c2ccnc(Nc3ccc(F)cc3)n2)C1 (centres unmarked) [GSK1379714],pKd,[13],5.82
O=C(Nc1n[nH]c2cc(-c3ccsc3)ccc12)C1CC1 [SB-732932],pKd,[13],5.51
O=C1NC(=O)C(c2ccc(Cl)cc2)=C1Nc1ccc(O)cc1 [SB-340867],pKd,[14],5.26
CC(=O)c1c(C)c2cnc(Nc3ccc(N4CCNCC4)cn3)nc2n(C2CCCC2)c1=O,pKd,[14],8.04
Cn1cncc1-c1cc2c(Nc3ccc(OCc4ccccc4)cc3)ncnc2cn1 [GW281179],pKd,[15],< 5.00
CN1c2ccc(-c3ccc(C(N)=O)cc3)cc2-c2[nH]ncc2S1(=O)=O,pKd,[16],6.03
Cn1cnc2c(N)ncnc21 [SKF-97623],pKd,[17],< 5.00
same,pKd,[18],< 5.00
O=C1NC(=O)C(c2ccc(Cl)cc2)=C1Nc1cccc(Cl)c1 [SB-317651],pKd,[18],< 5.00
CNc1cc(-c2ccc3c(N)n[nH]c3c2)nc(N)n1 [GSK2224810],pKd,[3],< 5.00
